In the supplement of paper PMC8975748:
Structures can show the parent of a compound that is named as a salt.

Test system: Saccharomyces cerevisiae BY4741 SeMeCo community
Experiment: z-score of subpopulation abundance vs DMSO median, subpopulation auxotrophic for LM; higher = larger share of this subpopulation than in DMSO controls
Settings: 10 µM; 24 h; SM minimal medium; subpopulation (auxotrophy): LM
Procedure: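 Fluorescent four-plasmid SeMeCo (self-establishing metabolically cooperating S. cerevisiae BY4741 community; plasmids pH-mRuby2, pL-mWasabi, pU-eCFP, pM-TagRFP657) was grown 24 h in minimal SM medium with each Selleck FDA-approved drug at 10 µM in 384-well plates. Cells were fixed and imaged by high-content confocal microscopy. For each auxotrophic subpopulation (and the prototroph), a z-score gives the deviation from the DMSO vehicle-control population median.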

Going from O=C(O[C@H]1C[C@H]2CC[C@@H](C1)[N+]21CCCC1)C(O)(c1ccccc1)c1ccccc1 [Trospium chloride] to C[N+]12CCC(CC1)C(OC(=O)C(O)(c1ccccc1)c1ccccc1)C2 (centres undefined) [Clidinium Bromide], the “z-score of subpopulation abundance” value falls from -0.54 to -0.72.

Compared with CC(C)=CCOc1c2occc2cc2ccc(=O)oc12 [Imperatorin], COc1ccc(C=O)cc1 [p-Anisaldehyde] is lower in “z-score of subpopulation abundance” value: 0 for the first, -0.17 for the second.

Compared with CCN1CC2(OC(=O)c3ccccc3NC(C)=O)CCC(OC)C34C1C(CC23)C1(O)CC(OC)C2CC4C1(O)C2OC (centres undefined) [Lappaconitine], C[C@@H]1O[C@@H](O[C@H]2C[C@@H](O)[C@]3(CO)[C@H]4[C@H](O)C[C@]5(C)[C@@H](C6=CC(=O)OC6)CC[C@]5(O)[C@@H]4CC[C@]3(O)C2)[C@H](O)[C@H](O)[C@H]1O [Ouabain] is lower in “z-score of subpopulation abundance” value: -0.33 for the first, -0.83 for the second.

First: CN1C(=O)COc2c(C(=O)NC3CN4CCC3CC4)cc(Cl)cc21 (centres undefined) [Azasetron HCl]
Second: O=c1[nH]c2ccccc2n1CCCN1CCC(n2c(=O)[nH]c3cc(Cl)ccc32)CC1 [Domperidone]
The “z-score of subpopulation abundance” value of the first is higher: 1.69 for the first, -0.04 for the second.

Compared with COc1ccc2c(c1)[C@]13CCCC[C@@H]1[C@H](C2)N(C)CC3 [Dextromethorphan hydrobromide hydrate], COc1cc2c(cc1OC)C1CC(=O)C(CC(C)C)CN1CC2 (centres undefined) [Tetrabenazine (Xenazine)] is higher in “z-score of subpopulation abundance” value: -0.18 for the first, 0.75 for the second.

Compared with CCOC(=O)Nc1ccc(NCc2ccc(F)cc2)cc1N [Retigabine 2HCl], Cc1cc(C(C#N)c2ccc(Cl)cc2)c(Cl)cc1NC(=O)c1cc(I)cc(I)c1O (centres undefined) [Closantel] is higher in “z-score of subpopulation abundance” value: 0.17 for the first, 1.19 for the second.

First: COC(=O)C1=CCCN(C)C1 [Arecoline HBr]
Second: NC(=O)CN1CCCC1=O [Piracetam]
The “z-score of subpopulation abundance” value of the first is lower: 0.61 for the first, 1.96 for the second.

First: CN1[C@@H]2C[C@@H](OC(=O)[C@H](CO)c3ccccc3)C[C@H]1[C@@H]1O[C@@H]12 [Scopolamine HBr trihydrate]
Second: CN1[C@@H]2CC[C@H]1C[C@@H](OC(=O)[C@H](CO)c1ccccc1)C2 [Hyoscyamine]
The “z-score of subpopulation abundance” value of the first is higher: -0.12 for the first, -0.17 for the second.

Compared with CN(C)C(=O)Oc1ccc[n+](C)c1 [Pyridostigmine Bromide], CCN(C)C(=O)Oc1cccc([C@H](C)N(C)C)c1 [Rivastigmine] is lower in “z-score of subpopulation abundance” value: -0.35 for the first, -0.54 for the second.

First: CN1[C@@H]2CC[C@H]1C[C@@H](OC(=O)C(CO)c1ccccc1)C2 (some centres undefined) [Atropine sulfate monohydrate]
Second: CN1[C@@H]2C[C@@H](OC(=O)[C@H](CO)c3ccccc3)C[C@H]1[C@@H]1O[C@@H]12 [Scopolamine HBr]
The “z-score of subpopulation abundance” value of the first is higher: -0.12 for the first, -0.51 for the second.

Going from CN(C)[C@@H]1C(=O)C(C(N)=O)=C(O)[C@@]2(O)C(=O)C3=C(O)c4c(O)cccc4[C@@](C)(O)[C@H]3[C@H](O)[C@@H]12 [Oxytetracycline (Terramycin)] to CN(C)[C@@H]1C(=O)C(C(N)=O)=C(O)[C@@]2(O)C(=O)C3=C(O)c4c(O)ccc(Cl)c4[C@@](C)(O)[C@H]3C[C@@H]12 [Chlortetracycline HCl], the “z-score of subpopulation abundance” value falls from -0.04 to -0.46.

Going from C[C@H]1O[C@H](O[C@H]2[C@H](O)[C@@H](O)[C@@H](O)[C@H](O)[C@@H]2O)[C@@H](N)C[C@@H]1NC(=N)C(=O)O [Kasugamycin hydrochloride] to CC(=O)O[C@H]1C[C@@H]2CC[C@@H]3[C@H](CC[C@@]4(C)[C@H]3C[C@H]([N+]3(C)CCCCC3)[C@@H]4OC(C)=O)[C@@]2(C)C[C@@H]1[N+]1(C)CCCCC1 [Pancuronium dibromide], the “z-score of subpopulation abundance” value falls from 0.45 to -1.26.

First: C[N+](C)(C)CCCCCCCCCC[N+](C)(C)C [Decamethonium Bromide]
Second: CCCCCCCCCCCCCCCC[n+]1ccccc1 [Cetylpyridinium Chloride]
The “z-score of subpopulation abundance” value of the first is lower: -0.15 for the first, 0.44 for the second.

First: Cn1cc(C2=C(c3cn(C4CCN(Cc5ccccn5)CC4)c4ccccc34)C(=O)NC2=O)c2ccccc21
Second: O=C(O[C@H]1C[N+]2(CCCOc3ccccc3)CCC1CC2)C(O)(c1cccs1)c1cccs1 [Aclidinium Bromide]
The “z-score of subpopulation abundance” value of the first is lower: -1.68 for the first, -0.14 for the second.

Compared with Nc1nc(N)nc(NC2CC2)n1 [Cyromazine], C#C[C@]1(O)C=C[C@H]2[C@@H]3CCC4=CC(=O)CC[C@@H]4[C@H]3CC[C@@]21CC [Gestodene] is lower in “z-score of subpopulation abundance” value: 0.84 for the first, 0.29 for the second.

First: Cc1cc(O)ccc1Cl [Chlorocresol]
Second: CCN(C)C(=O)Oc1cccc([C@H](C)N(C)C)c1 [Rivastigmine Tartrate]
The “z-score of subpopulation abundance” value of the first is lower: -0.37 for the first, 0 for the second.

First: C=C(C)[C@H]1Cc2c(ccc3c2O[C@@H]2COc4cc(OC)c(OC)cc4[C@@H]2C3=O)O1 [Rotenone (Barbasco)]
Second: N#Cc1nn(-c2c(Cl)cc(C(F)(F)F)cc2Cl)c(N)c1[S+]([O-])C(F)(F)F (centres undefined) [Fipronil]
The “z-score of subpopulation abundance” value of the first is higher: -0.22 for the first, -0.79 for the second.
